Measured values: the supplement of paper PMC3334620
Over roughly 33,000 sequences, “E-score (-0.5 to 0.5)” has its median near -0.032; the highest 2% begin near 0.36. Shown is part of a subset that was picked to be rich in the highest values.

Target: T1, Sko1 (UniProt Q02100)
T1 sequence: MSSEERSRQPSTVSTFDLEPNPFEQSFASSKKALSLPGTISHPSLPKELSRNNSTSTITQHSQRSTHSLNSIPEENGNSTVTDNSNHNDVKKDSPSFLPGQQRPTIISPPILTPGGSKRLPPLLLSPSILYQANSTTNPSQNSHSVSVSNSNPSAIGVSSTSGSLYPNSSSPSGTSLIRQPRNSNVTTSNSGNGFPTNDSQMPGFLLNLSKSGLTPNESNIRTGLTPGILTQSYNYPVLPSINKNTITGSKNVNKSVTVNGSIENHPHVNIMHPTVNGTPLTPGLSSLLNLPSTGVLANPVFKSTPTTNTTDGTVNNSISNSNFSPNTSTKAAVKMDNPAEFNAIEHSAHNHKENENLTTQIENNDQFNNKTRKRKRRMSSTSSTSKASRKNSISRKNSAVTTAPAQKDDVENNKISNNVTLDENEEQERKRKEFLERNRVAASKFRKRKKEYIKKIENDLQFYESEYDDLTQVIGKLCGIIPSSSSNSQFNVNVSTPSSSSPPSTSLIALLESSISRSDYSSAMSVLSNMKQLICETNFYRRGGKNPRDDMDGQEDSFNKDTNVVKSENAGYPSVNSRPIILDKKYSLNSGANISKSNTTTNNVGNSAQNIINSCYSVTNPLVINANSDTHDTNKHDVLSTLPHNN
Test: PBM E-score (8-mer binding enrichment) (E-score (-0.5 to 0.5)); higher = stronger / more preferred TF binding
Conditions: protein concentration: 200 nM; construct: GST-full length
Description: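 Universal 'all 10-mer' protein binding microarrays (Agilent AMADID 015681) probed with GST-tagged S. cerevisiae TFs (full-length or DBD) made by in vitro transcription/translation (PURExpress), about 100-200 nM. Bound TF was detected with fluorescent anti-GST. Each ungapped 8-mer (which stands for itself and its reverse complement) is scored by the PBM enrichment score (E-score), a modified Wilcoxon-Mann-Whitney statistic from -0.5 to +0.5, computed with the Universal PBM Analysis Suite. Scale: above 0.35 generally sequence-specific binding.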

| Sequence | PBM E-score |
| --- | --- |
| ACTCGTCC | 0.0764 |
| CGACGTCC | 0.169 |
| GACTCACC | -0.118 |
| AGTATATA | 0.254 |
| GTGAAGGA | -0.0285 |
| CATAAGCA | -0.085 |
| CTTATGAC | 0.374 |
| ACACGTAT | 0.463 |
| AGGTTTAT | 0.0336 |
| GCAAACCA | -0.0509 |
| CGCGTCAA | 0.34 |
| AATTACGA | 0.411 |
| ACGTGTAA | 0.386 |
| AGTCATCA | -0.103 |
| GTACGTAC | 0.44 |
| GGGACGTA | 0.319 |
| AAATTCGT | 0.339 |
| ATAATAGG | 0.114 |
| TACGTCCA | 0.404 |
| CCGCCCTC | -0.23 |
| CGTAACCA | 0.389 |
| CCACGTAG | 0.377 |
| ATAATTAA | 0.285 |
| CTTGATGC | -0.116 |
| CGCTAAAA | -0.102 |

| Sequence | PBM E-score |
| --- | --- |
| CGCAGTAC | 0.118 |
| AGGCCAGG | -0.292 |
| CTCACGTC | 0.278 |
| AAACACGA | 0.163 |
| ATGTCGTG | 0.239 |
| ACGTAAGA | 0.476 |
| CATACGCC | 0.182 |
| CATCGTCA | 0.395 |
| AGCCCCCC | -0.355 |
| TATTACGA | 0.414 |
| CTAATGGA | -0.158 |
| AACGCAAT | 0.38 |
| CGCGTATA | 0.244 |
| GGACTCGA | -0.342 |
| AGGCACTA | -0.0926 |
| CCGTCGTA | 0.11 |
| GTGATCAA | 0.189 |
| GGCGCCAA | -0.179 |
| AATCGTCA | 0.423 |
| AAGGTAGT | -0.172 |
| ATTCGACA | -0.09 |
| AGCAAAAC | 0.0756 |
| CCGTGTCG | -0.319 |
| AGTCACTC | -0.0377 |
| ACCACGGA | -0.247 |

| Sequence | PBM E-score |
| --- | --- |
| AGTTGCAA | 0.219 |
| ATTCGAAG | 0.0402 |
| ACCCACGA | -0.0425 |
| AATACGCC | 0.198 |
| CGAGCAAG | -0.129 |
| TATAGAAA | 0.0683 |
| ATGTCAAG | 0.187 |
| AGGGCAAT | -0.231 |
| GCGCAACA | 0.175 |
| ACTACGAA | 0.289 |
| ATTCTATG | 0.0207 |
| ATGTAATA | 0.376 |
| CACTTCCA | 0.109 |
| GCCTGATA | -0.0647 |
| ATGTCGTA | 0.424 |
| ACGTGAAC | 0.311 |
| ACGCAACA | 0.388 |
| AGTCATGC | -0.0777 |
| ATCGTCGC | 0.0155 |
| CGCTTAAA | 0.0298 |
| AGGACGTC | 0.363 |
| GGATGCAC | -0.16 |
| CCACTCGC | -0.25 |
| CAACGTAC | 0.326 |
| ATGCTCGA | 0.00694 |

| Sequence | PBM E-score |
| --- | --- |
| CCGTGGTC | -0.235 |
| ATGTGACC | -0.0234 |
| AGGTAACT | 0.0427 |
| CAGCAGGC | -0.22 |
| AAACGTGA | 0.308 |
| GTAGTTGA | 0.173 |
| ACCGTCCG | -0.304 |
| AGATTTGA | 0.144 |
| AACAGTGG | -0.244 |
| ACTTCGAT | 0.0534 |
| CATATGAG | -0.0409 |
| ATAGTTAC | 0.212 |
| CCACGTTA | 0.289 |
| AACGTACT | 0.37 |
| AAGACGAG | -0.189 |
| CCGTGTTC | -0.0799 |
| CGTACGTA | 0.474 |
| CGTAACTC | 0.331 |
| CCGTAAAG | 0.0256 |
| AAGTGTAT | 0.0856 |
| AGTAAACA | 0.0928 |
| GCACGTCA | 0.477 |
| CAGAACTC | -0.0896 |
| GACGTGCA | 0.389 |
| CGTCTGCC | -0.00999 |

| Sequence | PBM E-score |
| --- | --- |
| ACGCAATC | 0.411 |
| ACGTGCGG | 0.308 |
| CAATATTA | 0.264 |
| CTACGCAG | 0.274 |
| ATACGCAA | 0.447 |
| AGTCAACA | 0.0814 |
| GCTCTAAA | 0.0432 |
| CACGTCTC | 0.134 |
| ACGTGTTG | 0.426 |
| AAGTGACT | -0.0253 |
| AGCGCGAA | 0.13 |
| CCGTATAC | 0.0259 |
| CCTCACGC | 0.0875 |
| CTAGTTAC | 0.099 |
| CTAGACTA | -0.139 |
| AGTTACGC | 0.317 |
| AGATACGA | 0.208 |
| GTGACGGA | 0.174 |
| AACTACGA | 0.198 |
| AGCGAAAC | 0.163 |
| AACGTCAT | 0.493 |
| CTACATCC | -0.0667 |
| ACGTCTTC | 0.389 |
| CGACGTCG | 0.209 |
| ACACGTCT | 0.292 |

| Sequence | PBM E-score |
| --- | --- |
| AACCGTTG | -0.00171 |
| ATTATGTC | 0.336 |
| AATCAAAC | 0.229 |
| GTAATCTA | 0.394 |
| ACAGCTGT | -0.245 |
| AAGTCGTG | 0.00032 |
| CCGTGTAC | -0.0602 |
| ATAGGTGC | -0.114 |
| ACTTTACA | 0.158 |
| AGAACGTG | 0.246 |
| CTTCAATA | 0.197 |
| ACGCACGT | 0.403 |
| CGCCAGGC | -0.227 |
| CTCGTCAG | 0.176 |
| AAGTGACG | 0.445 |
| CTTTTTAA | 0.112 |
| GACACGGC | -0.0578 |
| CAGGTATG | -0.00478 |
| ATTCACGG | 0.095 |
| AATGCCCA | -0.173 |
| CGGAGAGA | -0.15 |
| CCGTACTC | -0.132 |
| GGGGAGTA | -0.124 |
| AAGAAGGT | -0.0729 |
| GACAATCA | 0.00255 |

| Sequence | PBM E-score |
| --- | --- |
| TCCTAACA | 0.0335 |
| ATCACATA | 0.3 |
| CACGTAAC | 0.449 |
| GAAGGAAC | -0.138 |
| CCTGTTCG | -0.0292 |
| GGTAACTA | 0.0515 |
| AGGTAGAT | -0.0309 |
| ACACGCAA | 0.376 |
| CACGTCTA | 0.314 |
| CGTAATCC | 0.405 |
| AATTGCGA | 0.0547 |
| CCTTACCC | -0.149 |
| TATGACCA | 0.178 |
| CCACGCCC | -0.165 |
| GGCGTTAA | -0.0249 |
| CCTCATTA | 0.131 |
| AATAACGC | 0.106 |
| CATACGCG | 0.246 |
| ATTACAAA | 0.234 |
| ACGTAACA | 0.464 |
| AACGTTTC | 0.199 |
| TAGGTTCA | -0.0685 |
